The record followed here is PubChem BioAssay (NCI).

Where “and” joins values, the source holds several entries; their conditions need not be identical. Equal entries are not always repeated. This is part of a sample that, as a whole, favours compounds with a hit. Of some 83,000 tested, about 20% had one in any assay.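 96-well plates, one dose, 48 hours. Percent growth reported; active if below 10.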 Calls of active or inactive are those of the source.

The test has as its system RPMI-8226 leukemia. The experiment in a line: NCI-60 one-dose screen, 48 h (100 = growth as untreated, 0 = no growth, -100 = all killed). To be noted: 10 µM unless noted. The protocol: Growth inhibition of the RPMI-8226 human tumor cell line is measured as a screen for anti-cancer activity. Cells are grown in 96 well plates and exposed to the test compound for 48 hours. Compounds are tested at a single concentration, which is 10^-5 M for most compounds. The reported endpoint is percent growth (GI% or GIPRCNT), where numbers from 0 - 100% represent growth inhibition, and numbers from -100% - 0 represent cell death. For example, a value of 40 represents 60% growth inhibition. A value of 0 means no net growth occurred over the course of the experiment. A value of -40 indicates 40% of cells at the beginning of the experiment died by the end of the experiment. A value of -100 means all cells are dead at the end of the experiment.
NCI-60 Human Tumor Cell Lines Screen was performed using the standard one-dose NCI protocol, which is described in more detail at https://dtp.cancer.gov/discovery_development/nci-60/default.htm.
Compounds with GIPRCNT values below 10 were considered active. Activity score was based on GIPRCNT using the following formula: […]
Score is 0 for GIPRCNT values of 100 or above, 50 for GIPRCNT values of 0, and 100 for GIPRCNT values of -100.
For the compound `CCOc1ccccc1[C@H]1C(C(=O)c2ccc(Cl)cc2)C2(N[C@@H]1c1ccccc1)C(=O)Nc1ccccc12` (stereo not given in full), the growth was 10.9% (inactive). For the compound `Cn1cc(-c2cc(N)n3nc(-c4c[nH]c5ccccc45)cc3n2)c2ccccc21`, the growth is -3.23% (active). For `COc1ccc(S(=O)(=O)Nc2ccc(-c3ccc4c(c3)NC(=O)/C4=C\c3ccc[nH]3)cc2)cc1OC` the value was 39.4% (inactive); for `COC(=O)c1c(C(=O)OC)c2c3ccccc3c3ccccc3n2c1C(=O)C(F)(F)F`, 97.6% (inactive); for `COc1ccc(N=Nc2c(N)nn3c(-c4ccc5c(c4)C=S=C5)ccnc23)cc1`, 9.87% (active). Consider `CN1CCN(C(=O)CCN(C(=O)Oc2cc3c(c4ccccc24)[C@H](CCl)CN3C(=O)c2cc3cc(OCCCN4CCC4)ccc3[nH]2)[C@H]2CCSSC2)CC1`, for which the growth is -39.8% (active). Then `CCCCNc1ccc2c3c(cccc13)C(=O)N(c1cccc(-c3nn(-c4ccccc4)cc3-c3nc4ccccc4s3)c1)C2=O`, with 95.3% (inactive); and `COc1ccc(-c2cc(-c3cc(OC)c(OC)c(OC)c3)[nH]c(=O)c2C#N)cc1`, with 72.2% (inactive). As for `COc1ccc(-c2cc(-c3cc(C(C)C)c(O)cc3C)nn2-c2ccc(S(N)(=O)=O)cc2)cc1`, the growth was 16.5% (inactive). With `COc1c(B(O)O)cc(F)cc1-c1nc2c(F)cc3[nH]ncc3c2c2c1CCCC2`, the growth is -5.25% (active). With `COc1cc(C2CC(c3ccc(F)cc3)=Nc3c(N)nc(N)nc3N2)ccc1Oc1nc(Nc2ccc(F)cc2)nc(N(C)C)n1` (stereo not given), the growth is 15.7% (inactive).

On to `COc1ccc(Nc2nnc(-c3c[nH]c4ccccc34)o2)cc1`, for which the growth was 32.5% (inactive). With `O=C(Nc1nc2ccccc2s1)Nc1ccccc1Cl`, the growth is 91.9% (inactive). `CN1C(=O)C(O)(CC(=O)c2cc3ccccc3oc2=O)c2ccccc21` (stereo not given): the growth was 97.6% (inactive). In the case of `Cc1cnc2ccc(Oc3ccccc3-c3ccccc3)nn12`, the growth is 106% (inactive). In the case of `COC(=O)CSC1=C(C)C(=O)C(OC)=C(OC)C1=O`, the growth was 65.6% (inactive). Take `O=C(CCl)Nc1ccc(C(=O)/C=C/c2cc3ccccc3nc2Cl)cc1`: the growth is -36.6% (active) and 40.5% (inactive). Turning to `O=C(c1ccc(O)cc1)C1[C@H](c2ccccc2Br)[C@@H](c2ccccc2)NC12C(=O)Nc1ccccc12` (stereo not given in full), the growth is 31.4% (inactive). `Cc1ccc(-c2cc(-c3ccccc3)[nH]c(=O)c2C#N)cc1`: the growth is 76.7% (inactive). As for `CN1CCN(c2ccc3c4c(cccc24)C(=O)N(c2cccc(-c4nn(-c5ccccc5)cc4-c4nc5ccccc5s4)c2)C3=O)CC1`, the growth was 43.1% (inactive).

Regarding `CCCn1c(NC(=O)c2cccc(C(N)=O)c2)nc2cc(CN3CCCCC3)ccc21`, the growth is 80.7% (inactive). As for `N#Cc1cc(-c2ccc3ncnc(N4CCc5cc(F)c(Cl)cc54)c3c2)cnc1N`, the growth was 28.2% (inactive).

Consider `CCOC(=O)/C(F)=C/C1CC1CCc1ccc(OCC)cc1` (stereo not given), for which the growth was 99.3% (inactive). `COc1c2c(cc3c1C(CCc1ccccc1)N(C)CC3)OCO2` (stereo not given): the growth is -15.5% (active). `COC(=O)c1c(C(=O)OC)c2ccc3c4ccccc4ccc3n2c1C(=O)C(C)Br` (stereo not given): the growth was 3.26% (active). As for `CN1CCN(C(=O)Oc2cc3c(c4ccccc24)[C@H](CCl)CN3C(=O)c2cc3cc(OCCCN4CCC4)ccc3[nH]2)[C@H]2CSSC[C@H]21`, the growth is -31.2% (active).

For `COc1ccc2[nH]c(O)c(N=Nc3nc(-c4ccc(Cl)cc4)cs3)c2c1`, the growth was 13.1% (inactive). For `CC(C)(C)c1cc(-c2cc(-c3ccccc3)[nH]c(=O)c2C#N)cc(C(C)(C)C)c1` the value was 66.9% (inactive); for `Oc1ccc(Cl)c(Nc2ncnc3c2cnn3CC(Cl)c2ccc(Br)cc2)c1` (stereo not given), 52.3% (inactive).

On to `Cc1ccc(C(=O)Nc2cc(-n3cnc(F)c3)cc(C(F)(F)F)c2)cc1C#Cc1cnc2cccnn12`, for which the growth is 33.1% (inactive). As for `Fc1ccc(Nc2nnc(-c3c[nH]c4ccccc34)o2)cc1`, the growth was 24.7% (inactive). Then `COc1cc2cc(C(=O)N3C[C@@H](CCl)c4c3cc(OC(=O)N(C)CCSSCCN3CCOCC3)c3ccccc43)[nH]c2c(OC)c1OC`, with -11.5% (active); and `O=C(CSc1nnc(-c2ccc(-c3nc4ccc(Cl)cc4[nH]3)cc2)o1)Nc1ccc(Cl)cc1`, with 8.59% (active).

Consider `N#CCc1nnc(NC(=O)c2ccc(-n3c(=O)[nH]c4ccccc4c3=O)cc2)s1`, for which the growth was 111% (inactive). For `CCOC(=O)c1ccc(NC(=S)NC(=O)c2cccc(NC(=O)c3ccc(C)cc3)c2)cc1` the value was 62.4% (inactive); for `Cc1oc(-c2ccccc2)nc1CN[C@@H]1C[C@@H]2C[C@H]([C@H]1C)C2(C)C`, -3.45% (active); for `O=C1Nc2cc(-c3ccc(NS(=O)(=O)c4ccc(-c5ccccc5)cc4)cc3)ccc2/C1=C/c1ccc[nH]1`, 21.3% (inactive). In the case of `O=C(N/N=C/c1ccc(B(O)O)s1)c1[nH]c2ccc(Br)cc2c1-c1ccccc1`, the growth is 0.974% (active). Take `O=C(Cn1c(-c2ccccc2)nc2ccccc21)N=Nc1c(O)[nH]c2ccc(Cl)cc12`: the growth was 20.4% (inactive). For `COc1ccc2c(c1)C(Sc1ccc(Br)cc1)c1c(nc(N)c(C#N)c1N)O2` (stereo not given) the value was 87.1% (inactive).
